From PubChem BioAssay AID1159580 (chemical genetic matrix, 2015)
Several values for one entry are separate records, joined by “and”; a condition that tells them apart may be missing. Equal entries are not always repeated. Among all 5,500 compounds or so, about 2,000 (36%) were called active. Another 18% or so got no clear call; they are omitted. Rule as the data show it: active = normalized growth mostly below about 0.91 (no sharp cut-off); inconclusive = no clear call, values can overlap the other calls; inactive = mostly above about 0.92. This is one part of the list.

Assay: chemical genetic growth profiling, strain panel (AID 1159580);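 also: tested at 20 µM; growth read once vehicle control cultures reached saturation at 30 °C; 1 = growth at the plate median or of vehicle wells; lower values mean less growth of the strain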
Conditions: S. cerevisiae deletion strains, growth OD

Measured: normalized growth

COc1ccc2c(c1OC)C(=O)O[C@H]2[C@H]1c2cc3c(cc2CCN1C)OCO3
inactive: locus YAL013W, strain DEP1, hits give low values 0.997 | locus YAL021C, strain ccr4, hits give low values 0.987 | locus YAL026C, strain drs2, hits give low values 1.01 | locus YAL030W, strain snc1, hits give low values 1 | locus YBL061C, strain skt5, hits give low values 0.997 | locus YBR009C, strain hhf1, hits give low values 1.01 | locus YBR021W, strain FUR4, hits give low values 1 | locus YBR023C, strain chs3, hits give low values 0.988 | locus YBR171W, strain sec66, hits give low values 0.988 | locus YBR229C, strain ROT2, hits give low values 1.01 | locus YBR231C, strain swc5, hits give low values 1 | locus YBR279W, strain paf1, hits give low values 0.995 | locus YCL011C, strain gbp2, hits give low values 1 | locus YCL016C, strain dcc1, hits give low values 1 | locus YCL029C, strain bik1, hits give low values 1.02 | locus YCL061C, strain MRC1, hits give low values 1 | locus YCL069W, strain vba3, hits give low values 1 | locus YCR088W, strain abp1, hits give low values 1.01 | locus YDL005C, strain med2, hits give low values 0.997 | locus YDL035C, strain GPR1, hits give low values 1 | locus YDL040C, strain nat1, hits give low values 0.991 | locus YDL074C, strain BRE1, hits give low values 1.01 | locus YDL101C, strain DUN1, hits give low values 1.02 | locus YDL134C, strain PPH21, hits give low values 1 | locus YDL185W, strain tfp1, hits give low values 1 | locus YDL192W, strain arf1, hits give low values 1.01 | locus YDR001C, strain nth1, hits give low values 0.999 | locus YDR069C, strain doa4, hits give low values 1 | locus YDR101C, strain arx1, hits give low values 1 | locus YDR137W, strain rgp1, hits give low values 0.988 | locus YDR150W, strain NUM1, hits give low values 1 | locus YDR159W, strain sac3, hits give low values 0.989 | locus YDR162C, strain NBP2, hits give low values 0.966 | locus YDR195W, strain ref2 0.998 | locus YDR297W, strain sur2, hits give low values 1 | locus YDR318W, strain mcm21, hits give low values 1.01 | locus YDR334W, strain swr1, hits give low values 1 | locus YDR335W, strain msn5, hits give low values 0.989 | locus YDR388W, hits give low values 1.01 | locus YDR392W, strain spt3, hits give low values 0.928 | locus YDR502C, strain sam2, hits give low values 1 | locus YEL003W, strain gim4, hits give low values 0.998 | locus YEL037C, strain rad23, hits give low values 0.99 | locus YEL061C, strain CIN8 (second series), hits give low values 0.991 | locus YEL061C, strain CIN8, hits give low values 0.991 | locus YER015W, strain faa2, hits give low values 1 | locus YER016W, strain bim1, hits give low values 0.997 | locus YER110C, hits give low values 1.01 | locus YER111C, strain swi4, hits give low values 0.993 | locus YER155C, strain BEM2 (second series), hits give low values 0.994 | locus YER155C, strain BEM2, hits give low values 0.992 | locus YER167W, strain BCK2, hits give low values 1.01 | locus YFR010W, strain ubp6, hits give low values 1.01 | locus YGL078C, strain dbp3, hits give low values 1.01 | locus YGL086W, strain mad1, hits give low values 1 | locus YGL167C, strain pmr1, hits give low values 0.997 | locus YGL173C, strain kem1, hits give low values 0.993 | locus YGL227W, strain vid30, hits give low values 0.993 | locus YGL240W, strain doc1, hits give low values 1 | locus YGL248W, strain PDE1, hits give low values 1.01 | locus YGL253W, strain hxk2, hits give low values 0.994 | locus YGR078C, strain PAC10, hits give low values 0.992 | locus YGR135W, strain pre9, hits give low values 0.996 | locus YGR229C, strain SMI1, hits give low values 0.99 | locus YGR252W, strain gcn5, hits give low values 0.953 | locus YHR013C, strain ard1, hits give low values 0.974 | locus YHR027C, strain rpn1, hits give low values 0.992 | locus YHR030C, strain SLT2, hits give low values 1.01 and 1.04 | locus YHR079C, strain IRE1 (second series), hits give low values 1.02 | locus YHR079C, strain IRE1, hits give low values 1.05 | locus YHR094C, strain hxt1, hits give low values 1.01 | locus YHR129C, strain ARP1, hits give low values 1.02 | locus YHR142W, strain chs7, hits give low values 0.995 | locus YHR200W, strain rpn10, hits give low values 1 | locus YIL066C, strain RNR3, hits give low values 1 | locus YIL073C, strain SPO22, hits give low values 0.997 | locus YIL125W, strain kgd1, hits give low values 1.01 | locus YIR030C, strain dcg1, hits give low values 1.02 | locus YJL092W, strain hpr5, hits give low values 0.999 | locus YJL095W, strain BCK1 (second series), hits give low values 1 | locus YJL095W, strain BCK1, hits give low values 1.02 | locus YJL115W, strain asf1, hits give low values 0.995 | locus YJL129C, strain trk1, hits give low values 0.992 | locus YJL134W, strain LCB3, hits give low values 1 | locus YJL154C, strain vps35, hits give low values 0.997 | locus YJL164C, strain tpk1, hits give low values 0.991 | locus YJL166W, strain qcr8, hits give low values 0.994 | locus YJL168C, strain set2, hits give low values 1.01 | locus YJL187C, strain SWE1 (second series), hits give low values 1.01 | locus YJL187C, strain SWE1, hits give low values 0.999 | locus YJR043C, strain POL32, hits give low values 1.01 | locus YJR066W, strain TOR1, hits give low values 0.976
